Laboratory results from PubChem BioAssay (NCI).
Compounds without any hit were thinned out: in the full panel of roughly 79,000, 15% have a hit. Unmarked numbers belong to inactive results. Activity calls are given as the source filed them. Rule as the data show it: active = growth inhibition above about 70%; inactive = the rest.

Assay: NCI Yeast Anticancer Drug Screen. Data for the mlh1 rad18 strain (AID 175)
Conditions: S. cerevisiae mlh1 rad18 strain growth inhibition, stronger effect = higher value
Protocol: Growth inhibition of yeast strains with defined genetic alterations is measured as a screen for potential anti-cancer activity. Selected strains with alterations in DNA damage repair or cell cycle control were exposed to compounds and growth inhibition was measured relative to vehicle treated controls. The strain used in this assay is mlh1 rad18

[1] = at 5.0 µM (retest, dose inferred, filed as 0.5)
[2] = at 50.0 µM (retest, dose inferred, filed as 5.0)

| Structure (SMILES) | growth inhibition [1] | growth inhibition [2] | growth inhibition (at 50.0 µM) |
| --- | --- | --- | --- |
| Cn1c2c(c3ccccc31)CCN(CCCN1CCN(c3cccc(Cl)c3)CC1)C2=O | 25% | 25% | 71% (active) |
| CCOC(=O)c1c(Cl)nc2ccccc2c1N=[N+]=[N-] | 2% | 95% (active) | 89.5% (active) |
| O=C(CCCN1CCc2[nH]c3cc(F)ccc3c2C1)c1ccc(F)cc1 | 12% | 99% (active) | 85.6% (active) |
| CCOC(=O)C1=C(c2ccccc2)N(C)c2ccccc2S1 | 1% | 62% | 67.2% |
| Cn1c(C2CCC(=O)N2Cc2ccccc2)n[nH]c1=S (configuration not stated) | 1% | -4% | 89.5% (active) |
| CCCC(=O)N(C(=O)CCC)C1=C(Cl)C(=O)c2ccccc2C1=O | 48% | 64% | 86.6% (active) |
| CCN(CC)CCC(=O)/C=C/c1ccc(Cl)c(Cl)c1 | 37% | 98% (active) | 89.3% (active) |
| O=S(=O)(Nc1ccc(Cl)cc1)c1ccccc1 | -5% | 63% | 45.5% |
| ON=C(CC(O)(C(F)(F)Cl)C(F)(F)Cl)CC(O)(C(F)(F)Cl)C(F)(F)Cl | 62% | 99% (active) | 99.5% (active) |
| CC(C)(C)c1ccc(O)c(CN(Cc2c(O)ccc3ccccc23)C2CCCCC2)c1 | 10% | 99% (active) | 98.1% (active) |
| Cn1c(=NCCc2ccccc2)oc2ccc(Cl)cc21 | -3% | 25% | 18.6% |
| COc1ccc(C23OCCN2C(=O)c2ccccc23)cc1 (configuration not stated) | -10% | -2% | 97.9% (active) |
| CC(=O)C1(C(C)=O)C2=C(C(=O)C(Cl)=C(Cl)C2=O)N2C=CC=CC21 (configuration not stated) | 92% (active) | 96% (active) | 98.2% (active) |
| CCCCCCCCCCSC(=NCC)NCC | 0% | 99% (active) | 99.5% (active) |
